# From PubChem BioAssay
# A selection: hits, their analogues and other compounds. The true share with any hit is near 6%.
# Tau ThT inhib – blocks human tau fibril formation measured by thioflavin T. recombinant tau K18 P301L, heparin-induced fibrillization, ThT fluorescence. P10636. Potency, µM (top dose mostly 57.4 µM), hits mostly inhibitors. actives 2.1% (n = 270,000); also: nearly all actives have a fitted effect of over 55% in size
#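 Tau K18 P301L fragment (15 uM unlabeled plus 0.24 uM Alexa 594-labeled) in 100 mM sodium acetate pH 7 with compound, fibrillization induced by 20 uM heparin for 6 hr at 37 C. Thioflavin T (30 uM) added, fluorescence read after 1 hr (ex 450, em 510 nm).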
# Tau fibril FP – tau fibrillization inhibition (FP); P10636; K18 P301L tau heparin fibrillization, Alexa594 FP, 6 h; Potency, µM (highest dose often 57.7 µM), hits mostly inhibitors; actives 0.39% (n = 280,000); AID 1468; also: nearly all actives have a fitted effect of over 55% in size
#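 Read-out: fluorescence polarization of Alexa 594-labeled tau (0.24 uM), 555 nm excitation, 632 nm emission. Mixtures held 15 uM unlabeled K18 P301L, compound and 20 uM heparin, pH 7 acetate buffer, incubated 6 hr at 37 C.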
# VDR inhibitor – vitamin D3 receptor (human) inhibition. P11473. actives 0.93% (n = 400,000). VDR-SRC2-3 peptide fluorescence polarization, 2 h. Potency, µM, actives largely listed as inhibitors
# Target sequence (P11473 whole entry, looked up): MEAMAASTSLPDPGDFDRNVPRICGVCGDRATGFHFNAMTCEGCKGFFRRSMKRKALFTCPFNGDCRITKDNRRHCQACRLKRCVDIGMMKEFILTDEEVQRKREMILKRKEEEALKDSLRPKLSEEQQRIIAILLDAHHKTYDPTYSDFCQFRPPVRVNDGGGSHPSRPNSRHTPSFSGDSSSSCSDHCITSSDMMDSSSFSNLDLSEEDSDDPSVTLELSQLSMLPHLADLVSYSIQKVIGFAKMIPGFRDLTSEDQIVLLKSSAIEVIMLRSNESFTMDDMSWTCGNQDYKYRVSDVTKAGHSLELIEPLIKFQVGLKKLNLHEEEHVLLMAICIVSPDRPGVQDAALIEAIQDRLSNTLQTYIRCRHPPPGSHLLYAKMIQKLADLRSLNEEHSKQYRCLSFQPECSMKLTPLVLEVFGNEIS
#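 VDR–SRC2-3 interaction, FP format. Cmpds 23 nl via pintool, brief spin, 2 h ambient incubation.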
# Tau fluor counter – counter-screen for tau fibril formation inhibitors; tau K18 P301L Alexa594 fluorescence, heparin fibrillization; Potency, µM (titrated, usually from 57.7 µM); AID 1463; actives 0.93% (n = 280,000); also: nearly all actives have a fitted effect of over 55% in size
#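 Human tau K18 P301L (15 uM unlabeled, 0.24 uM Alexa 594-labeled) in 100 mM sodium acetate pH 7 with 20 uM heparin, 6 hr at 37 C. ThT 30 uM added, 1 hr ambient; Alexa 594 FP and total fluorescence read at 555/632 nm.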
# PLK1 PBD inh – PLK1 (human) polo-box domain binding inhibition; P53350; AID 720504; actives 2.8% (n = 360,000); Potency, µM, usual class: inhibitors; Plk1 PBD binding of FITC phosphopeptide, fluorescence polarization; also: series mostly up to about 57 µM; nearly all actives have a fitted effect of over 65% in size
# Sfp inh – Sfp phosphopantetheinyl transferase inhibition | Q9F4F7 | Biochemical Sfp PPTase activity, qHTS | Potency, µM, most hits filed as inhibitors | actives 3.5% (n = 310,000) | AID 1490;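 also: the enzyme is Sfp with the accession as filed and its product quenches rhodamine fluorescence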
#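 Buffer: 50 mM Hepes-Na pH 7.6, 10 mM MgCl2, 0.01% Nonidet P-40, 0.01% BSA. Enzyme 15 nM, pre-exposed to compound 15 min; substrates then added and fluorescence change tracked over 30 min.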
# Hits are given with their value; i = inactive; ? = inconclusive; nt = no result given; [ ] = another dose, or the depositor's remark. Calls follow the shape of the dose curve; as a rule, active = well fitted curve in the direction sought with a large enough effect; inconclusive = small, poorly fitted or top-dose-only effect, or another doubt; inactive = no such curve, though single readings can be large; an effect the other way counts as inactive or inconclusive.
SMILES,Tau ThT inhib,Tau fibril FP,VDR inhibitor,Tau fluor counter,PLK1 PBD inh,Sfp inh
Nc1c(C(=O)Nc2ccccc2)sc2nc(-c3ccco3)ccc12,?,i,i,?,i,7.94µM
CCOC(=O)n1c(=O)n(Cc2ccccc2Cl)c2ccccc21,i,i,i,i,i,i
CC1(C)CC(=O)c2cc(N=C/C(C(=O)c3ccccc3)=C(\O)c3ccccc3)c(=O)oc2C1,i,i,i,i,24µM,i
N#CC1c2ccccc2-c2ccccc2N1C(=O)c1ccccc1 (stereo not drawn),nt,nt,nt,nt,i,nt
Cc1ccc(-c2cc(C(=O)OCC(=O)c3ccccc3)c3cccc(Cl)c3n2)cc1,i,?,i,i,nt,nt
CCN(c1ccc(C)cc1)S(=O)(=O)c1nnc(NC(=O)c2cccs2)s1,i,i,i,i,nt,nt
CS(=O)(=O)N1CCN(c2ccc(C(=O)NC34CC5CC(CC(C5)C3)C4)cc2[N+](=O)[O-])CC1,i,i,i,i,27µM,i
O=C(O)C1CCCCC1C(=O)Nc1nc(-c2ccc(Cl)s2)cs1 (stereo not drawn),i,i,i,i,?,22µM
O=C(CSc1ncc(-c2ccccc2)[nH]1)Nc1cccc(Br)c1,?,?,i,16µM[quencher],nt,nt
CCCNC(=O)c1cc(C2CCCCN2S(=O)(=O)c2ccccc2)on1 (stereo not drawn),nt,nt,nt,nt,i,nt
CC1CCCCN1Cc1c(O)ccc2c(=O)c(-c3nc4ccccc4s3)coc12 (stereo not drawn),i,i,i,i,21µM,i
COc1ccc2nc3sc(C(=O)Nc4cc(Cl)c(OC)cc4OC)cc3cc2c1,?,?,i,i,nt,nt
Nc1sc2c(c1C(=O)c1ccccc1)CCCC2,?,i,?,?,21µM,50µM
CCN(c1ccccc1)S(=O)(=O)c1nnc(NC(=O)c2cccs2)s1,2.2µM,?,i,i,nt,nt
CCC(=O)Nc1nnc(CCc2ccccc2)s1,i,i,i,i,i,i
COc1ccccc1NS(=O)(=O)c1cccc(NC(=O)NCCCl)c1,i,i,?,i,27µM,i
COc1ccccc1N=Nc1nc(-c2ccccc2)c(-c2ccccc2)[nH]1,3.5µM,i,i,?,i,i
Cn1c(=O)c2c(-c3ccccc3)n3c(c2n(C)c1=O)C(c1cccc([N+](=O)[O-])c1)Nc1ccccc1-3 (stereo not drawn),?,?,i,i,nt,nt
CC(Oc1ccc(Br)cc1)C(=O)NCC(c1cccs1)N1CCOCC1 (stereo not drawn),nt,nt,i,nt,i,nt
C[C@H](c1ccccc1)N1C[C@H](COCc2ccccc2)Oc2cc(N3CCC[C@H]3C(N)=O)ccc2S1(=O)=O,nt,nt,nt,nt,i,nt
Cc1cc(Nc2ccccc2Cl)nc(-c2ccccc2O)n1,nt,nt,i,nt,i,i
CC(=O)c1ccc(S(=O)(=O)Nc2ccc(-c3ccc(N4CCCCC4)nn3)cc2)cc1,?,i,i,?,nt,nt
CC(C)(C)NC(=O)CSc1nc2ccccc2n1-c1ccccc1,i,i,i,i,i,50.1µM
CC(C)(C)c1ccc(CNc2cc(N3CCOCC3)ccc2[N+](=O)[O-])cc1,7.1µM,28µM,?,4µM[quencher],i,i
CCSc1nnc(Cn2c(=O)sc3ccccc32)n1-c1ccccc1C,i,i,i,i,i,i
SMILES,Tau ThT inhib,Tau fibril FP,VDR inhibitor,Tau fluor counter,PLK1 PBD inh,Sfp inh
O=C1CSC(c2ccc([N+](=O)[O-])cc2)N1c1ccc(O)cc1 (stereo not drawn),nt,nt,i,nt,i,i
O=[N+]([O-])c1cc2ccccc2c(O)c1O,nt,nt,nt,nt,5.32µM,nt
N#Cc1ccsc1NC(=O)c1cnccn1,i,i,i,i,i,50.1µM
Nc1c(Cl)ncnc1N/N=C/c1cccc(O)c1,?,i,i,?,i,56µM
CC(=O)c1ccc(NC(=O)CSc2nc(C3CCCC3)nc3c2c(=O)n(C)c(=O)n3C)cc1,i,i,i,i,nt,nt
Nc1nsc2ccccc12,13µM,?,i,i,i,?
O=C(Nc1ccc(Cl)cc1)Nc1ccc(S(=O)(=O)Nc2ncccn2)cc1,i,?,i,?,i,i
